# Experimental data as given in article PMC7862700, “An all-to-all approach to the identification of sequence-specific readers for epigenetic DNA modifications on cytosine”.
# Tests used:
# Assay in all cases: DAPPL (digital affinity profiling via proximity ligation, sequencing); 10 mM Tris-HCl pH 7.5, 50 mM NaCl, 1 mM DTT, 4% glycerol, room temperature, 30 min; GST-TFs on glutathione beads, 16-mer random dsDNA library, 0.1% formaldehyde crosslink after washing; high values mean tight binding
# FEV = biological target: T1, FEV (Homo sapiens, UniProt Q99581 1-238); details: protein: recombinant; tags: N-terminal GST; dsDNA, one strand shown
# T1 sequence: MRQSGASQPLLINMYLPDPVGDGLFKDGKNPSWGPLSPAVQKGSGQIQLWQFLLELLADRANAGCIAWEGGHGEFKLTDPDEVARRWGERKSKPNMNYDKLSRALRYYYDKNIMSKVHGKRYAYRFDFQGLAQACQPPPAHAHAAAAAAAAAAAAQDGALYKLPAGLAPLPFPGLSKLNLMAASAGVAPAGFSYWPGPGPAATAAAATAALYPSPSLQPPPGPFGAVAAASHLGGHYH
# Procedure, shortened: (§1)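 Yeast served to express human transcription factors as GST fusions, which were then captured on glutathione beads and labelled with DNA barcodes. Pooled with a tag-only sample, they were incubated with 200 nmole of a 16-mer random double-stranded DNA library for 30 min at room temperature in Tris/NaCl/DTT/glycerol buffer, washed, crosslinked with 0.1% formaldehyde, ligated by proximity, amplified by PCR and sequenced. Dividing each hexamer's read frequency for a factor by its frequency for the tag-only sample gives the binding signal.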
# ETV5 = ETV5 (Homo sapiens, UniProt P41161 1-510); details: protein: recombinant; tags: N-terminal GST; dsDNA, one strand shown
# ETV5, sequence (P41161 whole entry): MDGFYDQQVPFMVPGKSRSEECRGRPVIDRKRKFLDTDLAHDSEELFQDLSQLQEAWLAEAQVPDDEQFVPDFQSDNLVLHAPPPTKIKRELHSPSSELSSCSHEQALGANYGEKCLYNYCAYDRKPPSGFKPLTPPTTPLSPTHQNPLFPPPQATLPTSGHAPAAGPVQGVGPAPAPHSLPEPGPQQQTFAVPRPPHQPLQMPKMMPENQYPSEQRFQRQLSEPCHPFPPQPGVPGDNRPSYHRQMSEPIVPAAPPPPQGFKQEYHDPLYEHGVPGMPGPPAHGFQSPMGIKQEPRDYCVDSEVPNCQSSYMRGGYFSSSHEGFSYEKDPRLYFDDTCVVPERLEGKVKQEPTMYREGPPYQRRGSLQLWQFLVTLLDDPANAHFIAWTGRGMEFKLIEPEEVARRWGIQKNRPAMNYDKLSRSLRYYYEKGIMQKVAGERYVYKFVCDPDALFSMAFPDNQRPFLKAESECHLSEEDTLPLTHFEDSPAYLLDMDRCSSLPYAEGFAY
# Procedure, shortened: as §1
# HSF1 = HSF1 (Homo sapiens, UniProt Q00613 1-529); details: protein: recombinant; tags: N-terminal GST; chain copies: 3; dsDNA, one strand shown
# HSF1, sequence (Q00613 whole entry): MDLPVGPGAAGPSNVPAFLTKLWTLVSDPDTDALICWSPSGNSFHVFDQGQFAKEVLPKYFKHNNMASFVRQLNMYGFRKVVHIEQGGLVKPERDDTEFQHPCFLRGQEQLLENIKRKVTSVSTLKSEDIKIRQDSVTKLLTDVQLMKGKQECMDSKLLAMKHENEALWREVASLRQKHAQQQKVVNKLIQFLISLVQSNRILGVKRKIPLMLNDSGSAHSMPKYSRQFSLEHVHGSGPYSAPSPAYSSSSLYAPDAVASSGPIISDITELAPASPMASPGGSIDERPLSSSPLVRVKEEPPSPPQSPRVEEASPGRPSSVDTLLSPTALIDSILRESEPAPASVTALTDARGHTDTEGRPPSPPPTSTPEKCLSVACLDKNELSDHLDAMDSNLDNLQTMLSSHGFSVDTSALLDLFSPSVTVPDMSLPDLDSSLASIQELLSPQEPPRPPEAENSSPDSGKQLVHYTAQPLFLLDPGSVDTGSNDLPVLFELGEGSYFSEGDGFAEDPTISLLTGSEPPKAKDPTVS
# Procedure, shortened: as §1
# SPIC = biological target: T2, SPIC (Homo sapiens, UniProt Q8N5J4 1-248); details: protein: recombinant; tags: N-terminal GST; dsDNA, one strand shown
# T2 sequence: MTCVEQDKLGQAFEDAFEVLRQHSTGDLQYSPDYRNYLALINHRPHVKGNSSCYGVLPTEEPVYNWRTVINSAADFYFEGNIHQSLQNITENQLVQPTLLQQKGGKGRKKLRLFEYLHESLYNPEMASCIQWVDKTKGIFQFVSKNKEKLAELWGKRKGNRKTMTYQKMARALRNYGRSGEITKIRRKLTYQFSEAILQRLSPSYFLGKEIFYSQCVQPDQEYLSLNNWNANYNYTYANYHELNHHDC
# Procedure, shortened: as §1
# ELF4 = ELF4 (Homo sapiens, UniProt Q99607 1-663); details: protein: recombinant; tags: N-terminal GST; dsDNA, one strand shown
# ELF4, sequence (Q99607 whole entry): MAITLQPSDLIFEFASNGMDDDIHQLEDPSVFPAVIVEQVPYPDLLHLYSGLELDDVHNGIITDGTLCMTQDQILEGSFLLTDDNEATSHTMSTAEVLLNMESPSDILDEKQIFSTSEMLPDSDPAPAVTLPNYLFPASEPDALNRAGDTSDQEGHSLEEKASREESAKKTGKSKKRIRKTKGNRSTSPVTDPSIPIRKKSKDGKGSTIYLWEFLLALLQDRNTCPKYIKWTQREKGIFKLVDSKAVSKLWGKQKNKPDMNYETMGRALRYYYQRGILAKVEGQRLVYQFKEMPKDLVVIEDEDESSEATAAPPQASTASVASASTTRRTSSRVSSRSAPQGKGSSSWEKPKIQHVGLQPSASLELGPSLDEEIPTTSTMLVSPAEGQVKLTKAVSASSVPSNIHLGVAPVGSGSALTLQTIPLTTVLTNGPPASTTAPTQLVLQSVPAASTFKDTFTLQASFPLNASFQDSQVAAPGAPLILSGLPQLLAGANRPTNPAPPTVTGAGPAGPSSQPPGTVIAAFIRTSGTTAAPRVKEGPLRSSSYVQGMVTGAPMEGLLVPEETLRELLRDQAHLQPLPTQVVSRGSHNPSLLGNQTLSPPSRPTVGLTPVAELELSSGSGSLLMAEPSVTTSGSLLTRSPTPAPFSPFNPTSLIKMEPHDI
# Procedure, shortened: as §1
# ELK4 = biological target: T3, ELK4 (Homo sapiens, UniProt P28324-2 1-405); details: protein: recombinant; tags: N-terminal GST; dsDNA, one strand shown
# T3 sequence: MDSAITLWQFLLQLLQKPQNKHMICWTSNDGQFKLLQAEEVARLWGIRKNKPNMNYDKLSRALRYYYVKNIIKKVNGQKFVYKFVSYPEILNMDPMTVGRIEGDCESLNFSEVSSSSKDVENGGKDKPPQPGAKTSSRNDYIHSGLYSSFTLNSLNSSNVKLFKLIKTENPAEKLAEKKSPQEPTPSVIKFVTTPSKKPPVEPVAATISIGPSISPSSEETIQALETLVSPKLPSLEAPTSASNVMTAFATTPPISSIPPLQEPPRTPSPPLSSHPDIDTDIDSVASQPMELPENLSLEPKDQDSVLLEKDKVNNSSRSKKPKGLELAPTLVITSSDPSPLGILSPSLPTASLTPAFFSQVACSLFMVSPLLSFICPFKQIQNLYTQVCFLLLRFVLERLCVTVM
# Procedure, shortened: as §1
# ETV2 = biological target: T4, ETV2 (Homo sapiens, UniProt O00321 1-342); details: protein: recombinant; tags: N-terminal GST; dsDNA, one strand shown
# T4 sequence: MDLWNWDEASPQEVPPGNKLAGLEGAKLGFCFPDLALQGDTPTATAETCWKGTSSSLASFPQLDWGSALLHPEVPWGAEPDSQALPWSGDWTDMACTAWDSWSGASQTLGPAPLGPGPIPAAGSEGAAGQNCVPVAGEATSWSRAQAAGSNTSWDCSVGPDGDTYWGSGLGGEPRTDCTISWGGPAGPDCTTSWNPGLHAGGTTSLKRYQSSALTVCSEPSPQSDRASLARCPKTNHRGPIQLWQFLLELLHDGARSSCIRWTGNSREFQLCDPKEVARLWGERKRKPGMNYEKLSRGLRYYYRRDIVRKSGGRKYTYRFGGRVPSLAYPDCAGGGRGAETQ
# Procedure, shortened: as §1
# ELF3 = biological target: T5, ELF3 (Homo sapiens, UniProt P78545 1-371); details: protein: recombinant; tags: N-terminal GST; dsDNA, one strand shown
# T5 sequence: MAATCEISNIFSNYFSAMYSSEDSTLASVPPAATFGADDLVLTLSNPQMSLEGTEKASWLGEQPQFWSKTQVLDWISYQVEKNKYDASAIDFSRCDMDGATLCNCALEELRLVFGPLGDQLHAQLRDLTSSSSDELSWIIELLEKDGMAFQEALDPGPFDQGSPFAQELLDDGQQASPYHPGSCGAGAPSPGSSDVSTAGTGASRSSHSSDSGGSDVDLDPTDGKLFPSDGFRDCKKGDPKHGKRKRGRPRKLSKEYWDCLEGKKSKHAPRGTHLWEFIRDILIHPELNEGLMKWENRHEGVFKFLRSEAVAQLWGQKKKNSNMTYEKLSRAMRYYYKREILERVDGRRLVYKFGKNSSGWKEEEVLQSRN
# Procedure, shortened: as §1
# CRX = CRX (Homo sapiens, UniProt O43186 1-299); details: protein: recombinant; tags: N-terminal GST; dsDNA, one strand shown
# CRX, sequence (O43186 whole entry): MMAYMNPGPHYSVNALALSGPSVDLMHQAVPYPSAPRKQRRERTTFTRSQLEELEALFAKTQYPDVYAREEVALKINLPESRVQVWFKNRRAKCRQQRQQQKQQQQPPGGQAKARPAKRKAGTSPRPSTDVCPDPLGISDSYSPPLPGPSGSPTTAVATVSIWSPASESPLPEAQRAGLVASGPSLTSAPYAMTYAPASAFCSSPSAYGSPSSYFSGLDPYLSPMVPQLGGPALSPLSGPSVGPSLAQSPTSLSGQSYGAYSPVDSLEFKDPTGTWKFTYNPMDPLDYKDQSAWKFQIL
# Procedure, shortened: as §1
# ETV1 = ETV1 (Homo sapiens, UniProt P50549 1-477); details: protein: recombinant; tags: N-terminal GST; dsDNA, one strand shown
# ETV1, sequence (P50549 whole entry): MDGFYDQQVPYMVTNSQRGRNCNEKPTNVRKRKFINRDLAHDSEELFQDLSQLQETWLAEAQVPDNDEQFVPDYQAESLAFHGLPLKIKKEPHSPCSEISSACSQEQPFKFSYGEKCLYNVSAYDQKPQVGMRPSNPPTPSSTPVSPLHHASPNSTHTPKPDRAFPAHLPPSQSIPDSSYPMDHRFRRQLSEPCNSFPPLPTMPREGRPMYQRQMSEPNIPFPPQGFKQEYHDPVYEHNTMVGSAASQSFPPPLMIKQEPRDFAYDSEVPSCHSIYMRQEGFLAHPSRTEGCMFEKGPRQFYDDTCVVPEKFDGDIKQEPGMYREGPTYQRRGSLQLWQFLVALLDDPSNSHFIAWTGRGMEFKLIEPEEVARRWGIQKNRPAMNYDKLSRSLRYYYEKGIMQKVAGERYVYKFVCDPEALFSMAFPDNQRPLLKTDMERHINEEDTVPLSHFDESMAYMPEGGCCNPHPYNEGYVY
# Procedure, shortened: as §1
# ERF = biological target: T6, ERF (Homo sapiens, UniProt P50548 1-548); details: protein: recombinant; tags: N-terminal GST; dsDNA, one strand shown
# T6 sequence: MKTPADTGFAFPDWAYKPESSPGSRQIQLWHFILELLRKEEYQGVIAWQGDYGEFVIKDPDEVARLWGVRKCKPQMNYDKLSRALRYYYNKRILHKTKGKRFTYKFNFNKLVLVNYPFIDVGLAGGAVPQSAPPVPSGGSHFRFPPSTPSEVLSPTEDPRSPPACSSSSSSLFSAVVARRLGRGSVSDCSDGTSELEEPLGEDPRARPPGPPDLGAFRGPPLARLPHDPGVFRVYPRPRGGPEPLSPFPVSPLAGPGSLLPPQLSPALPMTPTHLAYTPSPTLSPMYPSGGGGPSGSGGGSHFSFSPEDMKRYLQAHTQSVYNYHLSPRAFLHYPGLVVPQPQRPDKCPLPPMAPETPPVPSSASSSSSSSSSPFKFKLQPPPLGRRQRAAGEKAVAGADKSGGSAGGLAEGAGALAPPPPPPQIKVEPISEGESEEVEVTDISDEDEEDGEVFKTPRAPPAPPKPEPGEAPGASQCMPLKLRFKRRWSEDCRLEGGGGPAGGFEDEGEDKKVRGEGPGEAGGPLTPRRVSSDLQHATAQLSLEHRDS
# Procedure, shortened: as §1
# ETV3L = biological target: T7, ETV3L (Homo sapiens, UniProt Q6ZN32 1-361); details: protein: recombinant; tags: N-terminal GST; dsDNA, one strand shown
# T7 sequence: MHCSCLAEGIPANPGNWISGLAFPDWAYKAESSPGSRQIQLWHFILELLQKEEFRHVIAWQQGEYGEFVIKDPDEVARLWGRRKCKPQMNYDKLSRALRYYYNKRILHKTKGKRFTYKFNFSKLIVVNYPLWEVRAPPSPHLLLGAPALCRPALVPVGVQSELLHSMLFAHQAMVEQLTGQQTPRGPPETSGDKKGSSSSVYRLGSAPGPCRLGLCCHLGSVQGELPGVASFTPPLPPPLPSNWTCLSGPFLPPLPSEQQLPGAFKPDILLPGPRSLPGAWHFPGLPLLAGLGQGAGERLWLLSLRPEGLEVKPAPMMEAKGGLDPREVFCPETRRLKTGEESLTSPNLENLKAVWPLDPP
# Procedure, shortened: as §1
# ETS2 = biological target: T8, ETS2 (Homo sapiens, UniProt P15036 1-469); details: protein: recombinant; tags: N-terminal GST; dsDNA, one strand shown
# T8 sequence: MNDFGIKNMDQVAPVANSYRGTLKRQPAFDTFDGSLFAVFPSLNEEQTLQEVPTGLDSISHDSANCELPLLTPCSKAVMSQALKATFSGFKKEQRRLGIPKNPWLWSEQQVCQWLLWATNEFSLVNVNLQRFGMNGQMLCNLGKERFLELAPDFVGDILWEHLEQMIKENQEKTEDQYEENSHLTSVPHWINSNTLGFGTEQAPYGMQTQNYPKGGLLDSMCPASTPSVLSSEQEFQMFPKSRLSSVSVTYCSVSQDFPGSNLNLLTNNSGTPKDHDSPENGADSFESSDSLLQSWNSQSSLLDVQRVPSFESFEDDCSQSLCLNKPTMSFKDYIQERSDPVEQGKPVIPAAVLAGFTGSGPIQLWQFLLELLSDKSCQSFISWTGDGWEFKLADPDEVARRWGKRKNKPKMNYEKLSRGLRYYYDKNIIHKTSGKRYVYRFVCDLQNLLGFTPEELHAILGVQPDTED
# Procedure, shortened: as §1
# SPDEF = biological target: T9, SPDEF (Homo sapiens, UniProt O95238 1-335); details: protein: recombinant; tags: N-terminal GST; dsDNA, one strand shown
# T9 sequence: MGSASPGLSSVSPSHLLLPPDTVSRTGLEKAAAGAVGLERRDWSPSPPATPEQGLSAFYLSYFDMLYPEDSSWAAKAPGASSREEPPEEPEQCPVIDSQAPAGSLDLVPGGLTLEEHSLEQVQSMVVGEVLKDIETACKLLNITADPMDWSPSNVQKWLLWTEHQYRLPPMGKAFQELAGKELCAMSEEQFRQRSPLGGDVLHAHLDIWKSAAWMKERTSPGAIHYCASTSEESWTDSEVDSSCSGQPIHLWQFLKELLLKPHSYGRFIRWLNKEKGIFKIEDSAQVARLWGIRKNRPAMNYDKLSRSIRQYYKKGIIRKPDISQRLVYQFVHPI
# Procedure, shortened: as §1
# ETV7 = biological target: T10, ETV7 (Homo sapiens, UniProt Q9Y603 1-341); details: protein: recombinant; tags: N-terminal GST; dsDNA, one strand shown
# T10 sequence: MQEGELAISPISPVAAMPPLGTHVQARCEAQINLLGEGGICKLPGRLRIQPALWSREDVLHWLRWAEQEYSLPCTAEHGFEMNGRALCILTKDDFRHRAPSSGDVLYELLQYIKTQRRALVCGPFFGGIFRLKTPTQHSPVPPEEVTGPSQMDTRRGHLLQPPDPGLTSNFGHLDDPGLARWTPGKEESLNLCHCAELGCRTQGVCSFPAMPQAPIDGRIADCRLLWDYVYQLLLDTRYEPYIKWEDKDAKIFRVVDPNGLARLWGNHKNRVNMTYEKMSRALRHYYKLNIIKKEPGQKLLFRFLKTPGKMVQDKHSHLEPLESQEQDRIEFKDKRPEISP
# Procedure, shortened: as §1
# ELF5 = biological target: T11, ELF5 (Homo sapiens, UniProt Q9UKW6-2 1-255); details: protein: recombinant; tags: N-terminal GST; dsDNA, one strand shown
# T11 sequence: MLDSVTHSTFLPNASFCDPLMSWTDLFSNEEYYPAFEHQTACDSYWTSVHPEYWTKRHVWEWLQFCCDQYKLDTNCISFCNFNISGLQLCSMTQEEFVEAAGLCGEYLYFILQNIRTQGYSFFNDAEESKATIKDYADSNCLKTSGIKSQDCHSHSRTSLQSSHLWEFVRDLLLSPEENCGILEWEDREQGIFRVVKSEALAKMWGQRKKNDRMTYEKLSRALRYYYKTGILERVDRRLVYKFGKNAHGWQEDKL
# Procedure, shortened: as §1
# ETV3 = biological target: T12, ETV3 (Homo sapiens, UniProt P41162-2 1-143); details: protein: recombinant; tags: N-terminal GST; dsDNA, one strand shown
# T12 sequence: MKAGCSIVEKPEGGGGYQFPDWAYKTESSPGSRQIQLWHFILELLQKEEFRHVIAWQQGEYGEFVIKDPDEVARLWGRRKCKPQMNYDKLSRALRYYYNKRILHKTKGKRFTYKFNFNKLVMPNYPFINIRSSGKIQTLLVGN
# Procedure, shortened: as §1
# ETV6 = ETV6 (Homo sapiens, UniProt P41212 1-452); details: protein: recombinant; tags: N-terminal GST; dsDNA, one strand shown
# ETV6, sequence (P41212 whole entry): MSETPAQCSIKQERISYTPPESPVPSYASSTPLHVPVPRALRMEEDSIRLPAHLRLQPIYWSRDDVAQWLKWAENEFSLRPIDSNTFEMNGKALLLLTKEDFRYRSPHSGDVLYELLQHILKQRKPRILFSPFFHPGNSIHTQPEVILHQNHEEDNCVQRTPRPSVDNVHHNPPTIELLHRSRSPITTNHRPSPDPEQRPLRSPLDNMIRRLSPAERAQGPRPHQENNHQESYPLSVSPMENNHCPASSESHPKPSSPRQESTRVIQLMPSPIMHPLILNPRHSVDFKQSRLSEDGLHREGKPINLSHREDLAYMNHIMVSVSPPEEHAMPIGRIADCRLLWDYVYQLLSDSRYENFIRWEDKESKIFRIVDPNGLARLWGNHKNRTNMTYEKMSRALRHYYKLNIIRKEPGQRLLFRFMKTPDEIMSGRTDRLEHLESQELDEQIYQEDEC
# Procedure, shortened: as §1
sequence,measurement,setting,value
TCCTAT,binding signal,FEV,"1.41 fold enrichment (6-mer frequency, TF over GST control)"
same,binding signal,ETV5,"1.47 fold enrichment (6-mer frequency, TF over GST control)"
same,binding signal,HSF1,"1.41 fold enrichment (6-mer frequency, TF over GST control)"
same,binding signal,SPIC,"1.68 fold enrichment (6-mer frequency, TF over GST control)"
same,binding signal,ELF4,"1.46 fold enrichment (6-mer frequency, TF over GST control)"
same,binding signal,ELK4,"1.49 fold enrichment (6-mer frequency, TF over GST control)"
same,binding signal,ETV2,"1.56 fold enrichment (6-mer frequency, TF over GST control)"
same,binding signal,ELF3,"1.74 fold enrichment (6-mer frequency, TF over GST control)"
same,binding signal,CRX,"1.68 fold enrichment (6-mer frequency, TF over GST control)"
same,binding signal,ETV1,"1.57 fold enrichment (6-mer frequency, TF over GST control)"
same,binding signal,ERF,"1.56 fold enrichment (6-mer frequency, TF over GST control)"
same,binding signal,ETV3L,"1.5 fold enrichment (6-mer frequency, TF over GST control)"
same,binding signal,ETS2,"1.65 fold enrichment (6-mer frequency, TF over GST control)"
same,binding signal,SPDEF,"1.72 fold enrichment (6-mer frequency, TF over GST control)"
same,binding signal,ETV7,"1.53 fold enrichment (6-mer frequency, TF over GST control)"
same,binding signal,ELF5,"1.56 fold enrichment (6-mer frequency, TF over GST control)"
same,binding signal,ETV3,"1.64 fold enrichment (6-mer frequency, TF over GST control)"
same,binding signal,ETV6,"1.66 fold enrichment (6-mer frequency, TF over GST control)"
